Reference: publication PMC4336329 (PLoS ONE, 2015)
Out of some 310,000 compounds screened, about 14,000 (4.5%) showed an effect of 50% or more. Effects have a minus sign here. Many of the other results were omitted from the sample, so strong results are more common in it than they were.

biological target: human ether-à-go-go-related gene (hERG) potassium channel (human, UniProt Q12809); experiment: primary screen, population patch clamp on CHO cells stably expressing hERG; higher = less effect of the substance
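Further: peak tail current of the secondary pulse compared with the same well before compound.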

human ether-à-go-go-related gene (hERG) potassium channel, sequence (Q12809 whole entry, looked up): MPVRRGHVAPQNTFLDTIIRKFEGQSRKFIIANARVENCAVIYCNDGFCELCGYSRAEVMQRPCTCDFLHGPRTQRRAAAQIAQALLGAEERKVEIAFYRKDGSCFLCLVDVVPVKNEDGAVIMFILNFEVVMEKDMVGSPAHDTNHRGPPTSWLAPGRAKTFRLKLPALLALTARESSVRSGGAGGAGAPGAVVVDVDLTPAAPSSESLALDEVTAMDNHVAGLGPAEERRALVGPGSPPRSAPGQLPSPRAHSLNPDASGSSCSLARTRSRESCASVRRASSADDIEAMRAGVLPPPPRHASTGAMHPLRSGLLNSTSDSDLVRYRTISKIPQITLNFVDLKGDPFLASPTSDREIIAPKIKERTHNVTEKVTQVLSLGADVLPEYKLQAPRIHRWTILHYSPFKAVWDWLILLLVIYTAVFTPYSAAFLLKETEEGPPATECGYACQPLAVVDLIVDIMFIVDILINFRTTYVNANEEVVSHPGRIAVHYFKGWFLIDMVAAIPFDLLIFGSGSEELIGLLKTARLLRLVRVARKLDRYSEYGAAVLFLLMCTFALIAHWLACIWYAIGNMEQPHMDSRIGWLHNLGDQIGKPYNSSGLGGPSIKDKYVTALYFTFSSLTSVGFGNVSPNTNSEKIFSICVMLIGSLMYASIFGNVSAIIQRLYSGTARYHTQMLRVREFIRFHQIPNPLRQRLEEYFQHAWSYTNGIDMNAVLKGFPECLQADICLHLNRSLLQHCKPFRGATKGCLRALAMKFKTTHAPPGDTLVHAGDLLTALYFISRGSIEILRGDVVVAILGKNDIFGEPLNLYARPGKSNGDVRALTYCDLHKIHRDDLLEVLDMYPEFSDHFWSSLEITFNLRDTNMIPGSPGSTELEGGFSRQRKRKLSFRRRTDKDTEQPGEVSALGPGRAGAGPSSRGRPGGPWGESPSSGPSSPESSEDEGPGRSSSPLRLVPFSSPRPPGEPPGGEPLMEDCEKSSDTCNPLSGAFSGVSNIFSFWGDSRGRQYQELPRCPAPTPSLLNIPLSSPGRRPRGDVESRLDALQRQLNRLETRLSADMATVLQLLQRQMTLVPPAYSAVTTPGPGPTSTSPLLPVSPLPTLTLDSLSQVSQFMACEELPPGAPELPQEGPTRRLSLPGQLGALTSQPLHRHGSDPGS

Structure (SMILES) | hERG current change (%, negative = inhibition) at 10uM
CC(NC(=O)c1cc(S(=O)(=O)N2CCCC2)cn1C)c1ccccc1 (stereo not drawn) | -0.137%
Cc1c(C)c2ccc(OCC(=O)NCCN3CCOCC3)c(C)c2oc1=O | 1.61%
Cc1cc(C)cc(N(CCC#N)C(=O)COC(=O)CCc2c[nH]c3ccccc23)c1 | -32.6%
N#CC1(NC(=O)CSc2nnc(C3CC3)n2C2CC2)CCCCC1 | -8.52%
CCCCCCCCN1[C@@H](CC(=O)O)c2cc(F)ccc2S1(=O)=O | 7.81%
S=C(NCCSCc1c(Cl)cccc1Cl)Nc1ccccc1 | -3.31%
OCCC1CN(Cc2ccc(F)cc2)CCN1CCCc1ccccc1 (stereo not drawn) | -68.2%
COc1ccc2c(c1)CCc1c(C(=O)Nc3c(C)n(C)n(-c4ccccc4)c3=O)noc1-2 | 4.63%
Cc1ccc2[nH]c(=O)c(NC(N)=S)nc2c1 | 14%
Cc1ccccc1C(=O)c1ccc2c(c1)n(C)c(=O)n2C | 2.11%
COc1ccc(Cl)cc1NC(=O)C1CCN(S(C)(=O)=O)CC1 | 3.72%
CCOCCn1c(C(C)O)nc2ccccc21 (stereo not drawn) | 11.7%
Cl.O=C(CCN1CCCCC1)Nc1cccc(Cl)c1 | -35.9%
COCCN(CC(=O)Nc1cc(Cl)ccc1-n1cncn1)Cc1nc2ccccc2c(=O)[nH]1 | -43%
CSc1ccc(CNCC(O)c2ccccc2)cc1.Cl (stereo not drawn) | -55%
COc1ccc(/C=C/C(=O)Nc2ccccc2C(=O)O)cc1 | 7.91%
CCCCCn1c(=O)c(C(=O)NCc2ccccc2)c(O)c2ccccc21 | 15.2%
O=C(NCCCN1CCN(c2ccccc2F)CC1)C1CCN(S(=O)(=O)c2cccs2)CC1 | -60.6%
COc1ccccc1CNC(=O)COC(=O)c1cc(=O)[nH]c2ccccc12 | 1.03%
C=C1CCC[C@]2(C)C[C@H]3OC(=O)C(CNC(C)CC)[C@H]3CC12 (stereo partly drawn) | 0.523%
CCOc1ncccc1C(=O)OCC(=O)c1ccccc1Br | 0.975%

Structure (SMILES) | hERG current change (%, negative = inhibition) at 10uM
C=C(Cl)COc1ccc2c(CCCC)cc(=O)oc2c1 | -24.9%
CN(C)CCCN(C(=O)c1ccc(S(=O)(=O)N2CCCCCC2)cc1)c1nc2c(F)cc(F)cc2s1.Cl | -69.6%
CCOc1ccc(N2C(=O)c3ccc(C(=O)OCC(=O)N(CC)C4CCS(=O)(=O)C4)cc3C2=O)cc1 (stereo not drawn) | -22.3%
O=C(Oc1c(-c2ccccc2)c(=O)n2c3c(cccc13)CC2)c1ccco1 | -62%
COc1ccccc1CNC(=O)c1cccc(S(=O)(=O)N(C)c2ccccc2)c1 | -23.5%
CC(=C1C(=O)c2ccccc2C1=O)N1CCN(C/C=C/c2ccccc2)CC1 | -55.6%
Cc1c(Cl)cnc(NC(=O)COC(=O)c2ccc3ncsc3c2)c1Cl | -2.49%
O=C(NCC(=O)N(CCN1CCOCC1)C(C(=O)NC1CCCC1)c1cccs1)c1ccco1 (stereo not drawn) | -0.929%
CCOc1ccc(N2CC(O)(c3ccc(F)cc3)[N+]3=C2CCCC3)cc1.[Br-] (stereo not drawn) | -71.6%
O=C1CC(c2ccccc2)CC(O)=C1C=NCCc1ccccc1 (stereo not drawn) | 6.57%
Cc1ccc(C(=O)N/C(=C\c2ccc(-c3cccc([N+](=O)[O-])c3)o2)C(=O)NCCCN2CCOCC2)cc1 | -74.9%
O=C(O)c1ccc(Cl)c2c1C1C=CCC1C(c1ccccn1)N2 (stereo not drawn) | 7.76%
COc1ccc(S(=O)(=O)NCc2cccnc2)cc1OC | 17.1%
Cn1c(SCC(=O)N2CCN(c3cccc(Cl)c3)CC2)nnc1-c1ccncc1 | -55.9%
C#Cc1ccc([C@H]2C=C(C(=O)N3CCN(Cc4ccccc4)CC3)O[C@@H](OCc3ccc(CO)cc3)C2)cc1 | -13.3%
N=c1c(S(=O)(=O)c2ccccc2)cc2c(=O)n3ccccc3nc2n1C1CCCC1 | 1.62%
COC(=O)CSc1ncnc2c(C)csc12 | 3.11%
O=C(Nc1ccccc1Cl)c1cc(S(=O)(=O)N2CCCCC2)ccc1N1CCOCC1 | -39.7%
CCOC(=O)N1CCN(C(=O)C2COc3ccccc3O2)CC1 (stereo not drawn) | -2.28%
O=C(Nc1cccnc1)c1cccnc1Cl | 4.09%
Cc1ccc(OCCCCCCN2CCNCC2)c(Br)c1.O=C(O)C(=O)O | -30.3%

Structure (SMILES) | hERG current change (%, negative = inhibition) at 10uM
CC(C)CN(C(=O)COc1ccc(Br)cc1C=O)C1CCS(=O)(=O)C1 (stereo not drawn) | -25.4%
CCc1cc(=O)oc2cc3occ(-c4ccc(OC)c(F)c4)c3cc12 | 2%
CCCCc1ccc(S(N)(=O)=O)cc1 | 15.7%
Br.Cc1ccc(C2=CSC3=NCCN23)cc1 | -4.96%
CCOc1ccc(NC(=O)Cn2sc3nc(C)cc(C)c3c2=O)cc1 | 4.94%
O=C(NCCCl)C1Cc2c(ccc3ccccc23)O1 (stereo not drawn) | 7.97%
Cc1cccc(OCC(O)Cn2c(=N)n(CCN3CCOCC3)c3ccccc32)c1.Cl (stereo not drawn) | -57.9%
COc1ccc(CC(=O)N2CCc3cc(OC)c(OC)cc3C2O)cc1OC (stereo not drawn) | 8.05%
COc1ccc(C2N=C(Nc3ccc(C)cc3)Nc3nc(C)cc(=O)n32)cc1 (stereo not drawn) | 1.81%
CN1CCN(CCCCOc2ccccc2-c2ccccc2)CC1.O=C(O)C(=O)O | -38.2%
COc1ccc(NC(=O)C2CCN(S(=O)(=O)c3cccc4cccnc34)CC2)cc1OC | 9.47%
CC(=O)Nc1ccc(N2CCCCC2)c(C(=O)Nc2cccc(C)c2)c1 | -18.1%
COC(=O)c1ccc(NC2=C(Cl)C(=O)OC2OC(=O)c2ccccc2)cc1 (stereo not drawn) | -22.5%
CCN(CC)S(=O)(=O)c1ccc(OC)c(NC(=O)c2ccc([N+](=O)[O-])cc2)c1 | -34.9%
CC(C)CN1CCC(C(=O)NCC2CCCO2)CC1.O=C(O)C(=O)O (stereo not drawn) | -3.21%
CCOc1ccccc1C(=O)Nc1cc(OC)ccc1OC | -3.8%
O=C(CN1CCN(CC(=O)Nc2cccc(F)c2)CC1)NCC1(N2CCOCC2)CCCCC1 | -27%
Cc1ccc(NC(=O)CN2CCN(c3ccccn3)CC2)c(Cl)c1 | -1.57%
CCN(CC(=O)NCc1cccs1)C(=O)c1ccc(-c2ccccc2F)o1 | -71.6%
O=c1c2ccccc2sc2ccc(NCCCN3CCOCC3)cc12 | -54.2%
CSc1ccc(/C=N/NC(=O)CN2CCN(Cc3ccccc3Cl)CC2)cc1 | -37.5%

Structure (SMILES) | hERG current change (%, negative = inhibition) at 10uM
OC(COc1ccccc1)CN1CCCCCC1 (stereo not drawn) | -4.43%
CCCSc1cc(Cl)nc(N)n1 | -9.06%
S=C(Nc1ccc(Oc2ccc(NC(=S)NC3CCCCC3)cc2)cc1)NC1CCCCC1 | 17.6%
COc1ccc(-n2c(CN3CCN(c4ccc(F)cc4)CC3)nc3ccc([N+](=O)[O-])cc3c2=O)c(OC)c1 | -44.6%
Cc1c(NC(=O)C(c2ccccc2)c2ccccc2)cccc1C(=O)O | 16%
CCCCCOc1ccc(NC(=O)C(=O)NCC2CCCN2CC)cc1 (stereo not drawn) | -77.9%
CCc1cccc(NS(=O)(=O)c2c(C)[nH]c(=O)[nH]c2=O)c1 | 20.8%
Cc1ccc(CN2CCSc3ccc(C(=O)NC4CCN(Cc5ccccc5)CC4)cc32)cc1 | 8.21%
CCOc1ccccc1N1CCN(Cc2c(C)n(C)n(-c3ccccc3)c2=O)CC1 | -20.5%
Cc1cc(C)cc(NC(=O)c2ccc(CSc3nnnn3C)cc2)c1 | -24%
CCCCCc1cc(=O)oc2c(C(CCN3CCCCC3)c3cc(OC)c(OC)c(OC)c3)c(OC)cc(OC)c12 (stereo not drawn) | -74.6%
O=C(NCC1CCCO1)c1ccc2c(=O)n(Cc3ccco3)c(SCC(=O)N3CCCC3)nc2c1 (stereo not drawn) | -79.3%
Cc1nc2ccccc2n1CC(O)COc1ccc(Br)cc1 (stereo not drawn) | -49.9%
COCC1CCN(Cc2nc(COc3ccccc3)no2)C1 (stereo not drawn) | 12.3%
O=C(CC(Nc1ccccc1)C(=O)O)c1ccccc1 (stereo not drawn) | 11.2%
CCCc1cc(=O)c2c(O)cccc2o1 | 5.41%
COc1ccc2c(c1OC)C(=O)N(c1ccc(O)cc1)C2 | 13.5%
CCCCn1c(O)c(C(CC)=NCCN2CCCCC2)c(=O)[nH]c1=O | -53.6%
